Results from PubChem BioAssay (NCI).
Compounds without any hit were thinned out: in the full panel of roughly 83,000, 20% have a hit.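 The test compound was applied at a single concentration to cells in 96-well plates for 48 hours, and percent growth was recorded.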 Unmarked numbers belong to inactive results. Activity calls are given as the source filed them. Rule for the calls: active = growth percent below 10; inactive = the rest.

Legend:
Assay in all cases: NCI-60 one-dose screen, 48 h (100 = growth as untreated, 0 = no growth, -100 = all killed)
Details in all cases: 10 µM unless noted
SK-MEL-2 melanoma = system: SK-MEL-2 melanoma
EKVX NSCLC = system: EKVX NSCLC
SN12C renal = system: SN12C renal
UO-31 renal = system: UO-31 renal
TK-10 renal = system: TK-10 renal
ACHN renal = system: ACHN renal
CAKI-1 renal = system: CAKI-1 renal
A498 renal = system: A498 renal
CCRF-CEM leukemia = system: CCRF-CEM leukemia
MOLT-4 leukemia = system: MOLT-4 leukemia

Structure (SMILES) | growth (SK-MEL-2 melanoma) | growth (EKVX NSCLC) | growth (SN12C renal) | growth (UO-31 renal) | growth (TK-10 renal) | growth (ACHN renal) | growth (CAKI-1 renal) | growth (A498 renal) | growth (CCRF-CEM leukemia) | growth (MOLT-4 leukemia)
COc1cc(N2C(=O)[C@H](Cl)C2c2ccc(SC)cc2)cc(OC)c1OC (stereo not given in full) | 44.6% | 28.6% | 31.8% | 40.6% | 49.1% | 30.3% | 24.3% | -7.35% (active) | 11.4% | 7.86% (active)
C=C1C(=O)O[C@H]2[C@H]1CC/C(COC(=O)NCc1ccc(Cn3c(=O)sn(-c4ccccc4)c3=O)cc1)=C\CC[C@@]1(C)O[C@@H]21 | 49.6% | 77.1% | 33.9% | 66.6% | 4.49% (active) | 29.6% | 15.6% | 127% | -9.16% (active) | -5.87% (active)
Oc1c(CN2CCC(N3CCOCC3)CC2)cc(Cc2cc(CN3CCC(N4CCOCC4)CC3)c(O)c3ncccc23)c2cccnc12 | 53.7% | 24.9% | 29.1% | 17.9% | 42.3% | 23.5% | 13.2% | 69.1% | 12.6% | 6.57% (active)
COc1ccc(/C=C(\C(=O)NCc2cccnc2)S(=O)(=O)c2ccccc2)cc1OC | 54.6% | 38.9% | 10.9% | 38.8% | 46.4% | 52.8% | 36.1% | 51% | 9.07% (active) | 39.3%
CCOc1ccc(/C=C/C(=O)c2cccc(OCCCOc3cccc(C(=O)/C=C/c4ccc(OCC)cc4)c3)c2)cc1 | 106% | 76.9% | 79.5% | 73.4% | 120% | 79.4% | 78% | 73.4% | 67.9% | 73.5%
Cc1ccc(-c2nc(SCC(=O)N3CCN(c4cc5c(cc4F)c(=O)c(C(=O)O)cn5C4CC4)CC3)nc(Cl)c2C#N)cc1 | 97.8% | 96.1% | 96.3% | 82.1% | 104% | 106% | 94.7% | 103% | 106% | 105%
CCN1C(=O)N(CC)C2C1NN=c1s/c(=C\c3ccc(OC)cc3)c(=O)n12 (stereo not given) | 34.5% | 51.9% | 24.9% | 39.3% | 66.2% | 28.5% | 25.5% | 11.8% | 9.06% (active) | 14%
O=C(/C=C/C12c3ccccc3C(c3ccccc31)C1C(=O)NC(=O)C12)c1ccco1 (stereo not given) | 7.24% (active) | 55.6% | 22.6% | 42% | 33.6% | 45.6% | 48.1% | 61.7% | -5.48% (active) | 6.25% (active)
O=C(CN1C(=O)S/C(=C\C(Cl)=C\c2ccccc2)C1=O)NC1CCS(=O)(=O)C1 (stereo not given) | 85% | 82.4% | 79.7% | 65.6% | 64% | 46.8% | 78.1% | 99.7% | 12.3% | 40.7%
CC[C@H](Nc1nc(N)nc(C)c1C#N)c1nc2cccc(CN(C)c3ncc(C(=O)NO)cn3)c2c(=O)n1-c1ccccc1 | -5.85% (active) | 35.3% | 2.71% (active) | -4.88% (active) | -21.8% (active) | 24% | 18.1% | -40% (active) | 15.3% | 9.84% (active)
C=C1C(=O)O[C@H]2[C@H]1CC/C(COC(=O)/C=C\C(=O)NCc1ccc(Cn3c(=O)sn(CCCCl)c3=O)cc1)=C\CC[C@@]1(C)O[C@@H]21 | 83.4% | 94.1% | 64.9% | 53.1% | 57.7% | 40.2% | 51.6% | 103% | 1.6% (active) | 60.7%
Cc1ccc(S(=O)(=O)OCC#CCOS(=O)(=O)c2ccc(C)cc2)cc1 | 66.4% | 60.9% | 64.1% | -87.1% (active) | 101% | 49.5% | -82.9% (active) | 85.9% | 7.43% (active) | 46.3%
N=C(N)c1ccc(-c2ccc(-c3ccccc3)o2)o1 | 45.1% | 51.9% | 39% | 41.9% | 60.5% | 38.5% | 37.4% | 48.7% | 15.4% | 15.6%
Cc1c(O)cc(-c2cnc(N/N=C/c3ccccc3)s2)c(O)c1C | 104% | 87.2% | 95.6% | 79.9% | 129% | 99.4% | 91.7% | -20.4% (active) | 8.48% (active) | 9.73% (active)
COC(=O)/C=C1/SC(=NCc2ccccc2)N(CCc2c[nH]c3ccccc23)C1=O | 85.8% | 88.1% | 85.4% | 73% | 129% | 99.5% | 102% | 88.1% | 30.3% | 3.29% (active)
COc1cc(C=C2C(=O)NC(=S)NC2=O)cc(CN2CCCC2)c1O | 110% | 101% | 104% | 87% | 109% | 111% | 90.5% | 101% | 107% | 110%
C[C@@H]1CN(c2cnc(C(=O)Nc3cc(F)cc4cccnc34)cn2)C[C@H](C)N1 | 105% | 77% | 83.2% | 44.1% | 72.2% | 32.3% | 66.2% | 67.4% | 26.9% | 33%
O=c1ccc2ccc(OCCN3CCCCC3)cc2o1 | 101% | 101% | 95.9% | 80.8% | 104% | 104% | 104% | 85% | 0.515% (active) | 7.74% (active)
Nc1cc(-c2ccc(Cl)cc2)nn1-c1nnc(/C=C/c2ccco2)c(=O)[nH]1 | 87.9% | 41.7% | 68.2% | 3.92% (active) | 51.2% | 29.4% | 1.03% (active) | 33.8% | 33.9% | 44.4%
COC(=O)[C@@]12CC=C(C)[C@]3(C[C@H](c4ccoc4)OC3=O)[C@H]1C=C[C@@H](O)[C@@]2(O)C(=O)OC | 84.6% | 94.7% | 104% | 82.7% | 80.3% | 105% | 85.1% | 109% | 111% | 106%
C/C(=N\Nc1ccccc1)c1ccc(NC2=CC(=O)c3ccccc3C2=O)cc1 | 55.6% | 74% | 63.5% | 38.8% | 81.5% | 48.2% | 43.8% | 110% | 62.7% | 63%
CCN(CC)C(=O)CC1=C(C)/C(=C/c2[nH]c(-c3ccc[nH]3)cc2OC)N=C1C | -36.1% (active) | 32.7% | 29.1% | -59.3% (active) | 28.2% | 1.61% (active) | -8.05% (active) | -8.32% (active) | 25.8% | 12.4%
O=[N+]([O-])c1ccccc1Nc1ccc2ccccc2c1 | 104% | 87.7% | 98.9% | 59.4% | 99.7% | 99.2% | 78.3% | 59.9% | 92.3% | 76.8%
C#Cc1cccc(Nc2ncnc3cc(NC(=O)CCl)ccc23)c1 | -61.5% (active) | -45.5% (active) | -78.1% (active) | -91.5% (active) | -91.5% (active) | -95.9% (active) | -82.4% (active) | 20.5% | -19.4% (active) | -16.4% (active)
COc1ccccc1S(=O)(=O)Nc1ccc2c3c(cc(CCC(=O)NCCCCNc4cccc5c4C(=O)N(C4CCC(=O)NC4=O)C5=O)cc13)C(=O)N2C (stereo not given) | 11% | 71% | 7.95% (active) | 55.2% | 58% | 92.4% | 37.5% | 15.6% | -0.604% (active) | 0.837% (active)
CS(=O)/C(C#N)=C\C=C\c1cccc(Cl)c1 (stereo not given) | 31.9% | 38.9% | 19.9% | 21.4% | 35% | 3.18% (active) | 20.5% | 12.1% | 2.45% (active) | 7.07% (active)
